According to PubChem BioAssay (Tox21):
Several values for one entry are separate records, joined by “and”; a condition that tells them apart may be missing. Equal values may be shown once. Records with an inconclusive call do not appear. The source holds several records for some structures; these can differ, active in one and inactive in another. Activity calls are given as the source filed them. Unless noted, calls come from the whole dose curve; as a rule, active = well fitted curve in the direction sought with a large enough effect in the repeat runs; inconclusive = weak or mixed curves; inactive = no such curve, though single readings can be large; an effect the other way counts as inactive or inconclusive.

How the values were obtained:
[1] = qHTS assay to identify small molecule antagonists of the thyroid receptor (TR) signaling pathway - cell viability counter screen (AID 743064); note: nearly all actives have a fitted effect of over 50% in size; note: potency is the fitted concentration of half-maximal effect
Procedure, shortened: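 Compounds were tested on GH3.TRE-Luc cells in the presence of T3 at 1 nM final. Following 23.5 h at 37 °C, cell viability was quantified by CellTiter-Fluor.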

[2] = tested on: thyroid hormone receptor (rat, GH3 cells); assay: qHTS assay to identify small molecule agonists of the thyroid receptor (TR) signaling pathway (AID 743066; calls by dose curve)
[3] = target: Estrogen receptor (Homo sapiens) (UniProt P03372); assay: qHTS assay to identify small molecule antagonists of the estrogen receptor alpha (ER-alpha) signaling pathway (AID 743069; active = well fitted curve in the direction sought with a large enough effect in the signal ratio in the repeat runs, not every such curve was filed as active; the % refers to the signal ratio)
Estrogen receptor (Homo sapiens), sequence (P03372 whole entry, looked up): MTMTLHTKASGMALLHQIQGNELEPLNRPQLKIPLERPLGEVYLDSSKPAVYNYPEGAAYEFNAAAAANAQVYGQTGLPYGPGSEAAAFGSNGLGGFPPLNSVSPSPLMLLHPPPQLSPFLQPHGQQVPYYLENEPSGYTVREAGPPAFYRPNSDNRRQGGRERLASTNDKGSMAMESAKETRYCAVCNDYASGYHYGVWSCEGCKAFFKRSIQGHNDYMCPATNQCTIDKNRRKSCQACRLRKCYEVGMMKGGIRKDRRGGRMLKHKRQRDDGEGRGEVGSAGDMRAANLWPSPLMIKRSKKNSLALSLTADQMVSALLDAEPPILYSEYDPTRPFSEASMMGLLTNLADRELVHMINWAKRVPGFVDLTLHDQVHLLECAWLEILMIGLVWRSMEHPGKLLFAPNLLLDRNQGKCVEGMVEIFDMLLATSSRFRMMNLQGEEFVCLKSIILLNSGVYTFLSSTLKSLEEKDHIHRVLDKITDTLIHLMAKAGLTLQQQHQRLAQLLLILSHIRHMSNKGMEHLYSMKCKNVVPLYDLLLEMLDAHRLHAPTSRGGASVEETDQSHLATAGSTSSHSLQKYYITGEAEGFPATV
Procedure, shortened: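 Compound effects are measured against 17beta-estradiol stimulation in HEK293 cells with a UAS-controlled beta-lactamase reporter for ER-alpha. Exposure lasts 18 hr at 37C; LiveBLAzer B/G FRET substrate follows for 2 hr at room temperature.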

[4] = qHTS assay to identify small molecule antagonists of the estrogen receptor alpha (ER-alpha) signaling pathway - cell viability counter screen (AID 743074; calls by dose curve;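 note: HEK293 cells carrying ER-alpha-UAS-bla reporter stimulated with 17beta-estradiol; nearly all actives have a fitted effect of over 45% in size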; note: potency is the fitted concentration of half-maximal effect)
[5] = target: Estrogen receptor (Homo sapiens) (UniProt P03372); assay: qHTS assay to identify small molecule agonists of the estrogen receptor alpha (ER-alpha) signaling pathway (AID 743075; calls by dose curve)
[6] = target: Estrogen receptor (Homo sapiens) (UniProt P03372); assay: qHTS assay to identify small molecule agonists of the estrogen receptor alpha (ER-alpha) signaling pathway using the BG1 cell line (AID 743079); note: nearly all actives have a fitted effect of over 20% in size; note: potency is the fitted concentration of half-maximal effect
[7] = qHTS assay to identify small molecule antagonists of the estrogen receptor alpha (ER-alpha) signaling pathway using the BG1 cell line (AID 743080; calls by dose curve;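 note: BG1 cells stimulated with 17beta-estradiol alongside compound; nearly all actives have a fitted effect of over 25% in size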; note: potency is the fitted concentration of half-maximal effect)
Procedure, shortened: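 BG1-Luc-4E2 cells (endogenous full-length ER-alpha, 4xERE luciferase) hormone-starved 5 days in charcoal-stripped FBS, plated 4,000/well for 24 h, then compound plus 17beta-estradiol for 21.5 h at 37 C; ONE-Glo luminescence read.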

[8] = qHTS assay to identify small molecule antagonists of the estrogen receptor alpha (ER-alpha) signaling pathway using the BG1 cell line - cell viability counter screen (AID 743081);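 note: compound given together with 17beta-estradiol as the ER stimulus; nearly all actives have a fitted effect of over 45% in size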; note: potency is the fitted concentration of half-maximal effect
Aromatase (Homo sapiens) = Aromatase (Homo sapiens) (UniProt P11511); assay: qHTS assay to identify aromatase inhibitors (AID 743083); note: nearly all actives have a fitted effect of over 55% in size; note: potency is the fitted concentration of half-maximal effect
Aromatase (Homo sapiens), sequence (P11511 whole entry, looked up): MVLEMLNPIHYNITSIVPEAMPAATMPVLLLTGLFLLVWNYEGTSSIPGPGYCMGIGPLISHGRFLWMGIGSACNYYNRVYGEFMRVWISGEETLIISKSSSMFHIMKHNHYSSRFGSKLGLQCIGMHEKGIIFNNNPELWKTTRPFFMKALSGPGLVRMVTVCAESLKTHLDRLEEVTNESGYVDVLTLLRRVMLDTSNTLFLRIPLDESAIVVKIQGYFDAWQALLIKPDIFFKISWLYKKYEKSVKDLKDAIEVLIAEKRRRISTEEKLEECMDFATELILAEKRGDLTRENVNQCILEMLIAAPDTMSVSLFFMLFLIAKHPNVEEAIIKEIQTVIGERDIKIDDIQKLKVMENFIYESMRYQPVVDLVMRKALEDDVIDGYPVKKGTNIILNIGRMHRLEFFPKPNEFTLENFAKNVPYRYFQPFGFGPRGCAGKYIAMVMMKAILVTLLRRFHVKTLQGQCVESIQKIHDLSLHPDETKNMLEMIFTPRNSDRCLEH

[9] = qHTS assay to identify aromatase inhibitors - cell viability counter screen (AID 743084);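 note: cells stimulated with testosterone during compound exposure; nearly all actives have a fitted effect of over 55% in size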
[10] = target: Aryl hydrocarbon receptor (Homo sapiens) (UniProt P35869); assay: qHTS assay to identify small molecule that activate the aryl hydrocarbon receptor (AhR) signaling pathway (AID 743085); note: nearly all actives have a fitted effect of over 15% in size; note: potency is the fitted concentration of half-maximal effect;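 for activation: HG2L7.5c1 human HepG2 liver cells with stably integrated DRE-driven firefly reporter; series mostly up to about 70 µM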
Aryl hydrocarbon receptor (Homo sapiens), sequence (P35869 whole entry, looked up): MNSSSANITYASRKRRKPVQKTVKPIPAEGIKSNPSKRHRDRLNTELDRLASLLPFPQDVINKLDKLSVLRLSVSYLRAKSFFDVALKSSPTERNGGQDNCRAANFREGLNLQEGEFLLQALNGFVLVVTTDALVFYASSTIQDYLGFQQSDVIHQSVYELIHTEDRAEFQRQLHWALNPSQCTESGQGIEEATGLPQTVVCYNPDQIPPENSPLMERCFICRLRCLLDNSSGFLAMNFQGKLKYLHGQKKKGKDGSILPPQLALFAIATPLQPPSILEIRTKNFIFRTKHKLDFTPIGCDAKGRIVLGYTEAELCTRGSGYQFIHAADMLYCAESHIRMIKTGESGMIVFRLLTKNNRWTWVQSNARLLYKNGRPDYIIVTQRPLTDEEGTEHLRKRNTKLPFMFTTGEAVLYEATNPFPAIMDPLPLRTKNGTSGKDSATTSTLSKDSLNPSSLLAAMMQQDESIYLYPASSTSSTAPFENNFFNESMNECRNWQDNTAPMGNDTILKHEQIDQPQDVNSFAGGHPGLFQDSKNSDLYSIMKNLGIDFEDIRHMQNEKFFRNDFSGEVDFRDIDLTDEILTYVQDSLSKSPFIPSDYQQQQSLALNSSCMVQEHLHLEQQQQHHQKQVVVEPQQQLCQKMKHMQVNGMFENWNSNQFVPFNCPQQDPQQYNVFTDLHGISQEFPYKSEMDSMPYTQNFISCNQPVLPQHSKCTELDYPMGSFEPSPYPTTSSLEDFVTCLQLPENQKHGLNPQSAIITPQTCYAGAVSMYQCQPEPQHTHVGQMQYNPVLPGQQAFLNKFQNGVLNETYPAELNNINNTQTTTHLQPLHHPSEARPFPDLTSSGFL
Procedure, shortened: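 24 h compound exposure, 37C, HepG2-derived HG2L7.5c1 cells with DRE-responsive luciferase. Readouts: fluorescence viability, then luminescence at room temperature after 30 min.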

[11] = target: Peroxisome proliferator-activated receptor gamma (Homo sapiens) (UniProt P37231); assay: qHTS assay to identify small molecule agonists of the peroxisome proliferator-activated receptor gamma (PPARg) signaling pathway (AID 743094; active = well fitted activation curve with a large enough effect in the signal ratio in the repeat runs, not every such curve was filed as active; the % refers to the signal ratio)
Peroxisome proliferator-activated receptor gamma (Homo sapiens), sequence (P37231 whole entry, looked up): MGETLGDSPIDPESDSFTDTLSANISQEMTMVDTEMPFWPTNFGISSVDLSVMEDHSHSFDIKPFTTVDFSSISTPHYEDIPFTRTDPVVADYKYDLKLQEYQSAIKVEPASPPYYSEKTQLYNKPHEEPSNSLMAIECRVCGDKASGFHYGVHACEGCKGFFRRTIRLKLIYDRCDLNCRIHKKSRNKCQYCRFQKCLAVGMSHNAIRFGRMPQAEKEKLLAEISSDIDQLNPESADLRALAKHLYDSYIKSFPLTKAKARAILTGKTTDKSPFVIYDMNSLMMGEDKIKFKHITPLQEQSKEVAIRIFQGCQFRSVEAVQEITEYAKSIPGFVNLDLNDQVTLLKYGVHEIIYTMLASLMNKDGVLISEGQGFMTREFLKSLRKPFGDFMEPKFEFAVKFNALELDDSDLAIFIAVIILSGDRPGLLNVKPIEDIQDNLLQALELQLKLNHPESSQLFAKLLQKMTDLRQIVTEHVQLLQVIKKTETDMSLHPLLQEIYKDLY
Procedure, shortened: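 Quantitative HTS agonist mode: stable HEK293H line with UAS-beta-lactamase reporter under PPARg control, 17 h compound exposure at 37C, fluorescence after 1 h FRET substrate loading at room temperature.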

[12] = qHTS assay for small molecule agonists of the antioxidant response element (ARE) signaling pathway (AID 743202; active = well fitted activation curve with a large enough effect in the signal ratio in the repeat runs, not every such curve was filed as active; the % refers to the signal ratio; note: potency is the fitted concentration of half-maximal effect)
Procedure, shortened: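 An ARE-responsive beta-lactamase gene stably integrated in HepG2 cells serves as reporter. After 5 h plating and 16 h compound incubation at 37 C, fluorescence of the B/G FRET substrate was measured.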

[13] = qHTS assay for small molecule activators of the heat shock response signaling pathway - cell viability counter screen (AID 743209); note: nearly all actives have a fitted effect of over 50% in size
Procedure, shortened: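 First, HSE-bla HeLa cells were seeded at 1500 cells/well and kept overnight at 37 C. Next, compounds were pinned in and incubated 5 h. After the FRET substrate step, CellTiter-Glo was added and luminescence read 30 min later.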

[14] = qHTS assay for small molecule activators of the heat shock response signaling pathway (AID 743210; active = well fitted activation curve with a large enough effect in the signal ratio in the repeat runs, with a control signal flat, not every such curve was filed as active; the % refers to the signal ratio; note: potency is the fitted concentration of half-maximal effect;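 for activation: HeLa cells with beta-lactamase reporter driven by heat shock elements; series mostly up to about 63 µM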)
Procedure, shortened: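 In HSE-bla HeLa cells, 5 h compound incubation (37 C) precedes addition of LiveBLAzer B/G substrate; after 2.5 h at room temperature, fluorescence intensity indicates reporter induction.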

[15] = qHTS assay to identify small molecule that activate the aryl hydrocarbon receptor (AhR) signaling pathway - cell viability counter screen (AID 743086);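 note: HepG2 liver cells carrying the AhR DRE luciferase reporter; series mostly up to about 70 µM; nearly all actives have a fitted effect of over 45% in size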
Procedure, shortened: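 Cytotoxicity counter screen: CellTiter-Fluor signal (30 min, 37 C) in 4000 HepG2 cells/well carrying the DRE-luciferase reporter, following 24 h compound exposure at 37 C.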

[16] = qHTS assay to identify small molecule antagonists of the peroxisome proliferator-activated receptor gamma (PPARg) signaling pathway - cell viability counter screen (AID 743194); note: nearly all actives have a fitted effect of over 55% in size
Procedure, shortened: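 Viability was measured as CellTiter-Glo luminescence in GeneBLAzer PPARg UAS-bla HEK293H cells. These cells had been exposed 17 h at 37 C to compounds together with rosiglitazone at 50 nM final, with the beta-lactamase readout taken in the same wells.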

[17] = qHTS assay for small molecule agonists of the antioxidant response element (ARE) signaling pathway - cell viability counter screen (AID 743203; calls by dose curve; note: nearly all actives have a fitted effect of over 55% in size; note: potency is the fitted concentration of half-maximal effect)
Procedure, shortened: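 Seeded at 2,000 cells/well, ARE-bla HepG2 cells were incubated 5 hrs before compound addition. After 16 hrs of treatment at 37C with 5% CO2, CellTiter-Glo reagent was added and luminescence read 30 min later.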

[18] = qHTS assay to identify small molecule antagonists of the thyroid receptor (TR) signaling pathway (AID 743065); note: nearly all actives have a fitted effect of over 55% in size; note: potency is the fitted concentration of half-maximal effect
Procedure, shortened: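 Antagonism measured as loss of luciferase signal in GH3 cells stably carrying a TRE-luciferase reporter, co-treated with compound and T3 (1 nM final) for 23.5 h at 37 C. Viability was read in the same well by CellTiter-Fluor.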

[19] = target: Peroxisome proliferator-activated receptor gamma (Homo sapiens) (UniProt P37231); assay: qHTS assay to identify small molecule antagonists of the peroxisome proliferator-activated receptor gamma (PPARg) signaling pathway (AID 743191; calls by dose curve; note: series mostly up to about 63 µM; nearly all actives have a fitted effect of over 30% in size)
Procedure, shortened: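 Beta-lactamase reporter under UAS control in HEK293H PPARg-bla cells; compound treatment 17 h at 37C. Read-out: fluorescence intensity after 1 h room-temperature incubation with LiveBLAzer B/G FRET substrate.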

Measured: Potency

Cc1cccc(C(=O)O)c1
not listed: [15] | [16] | [17] | [18] | [19]
inactive: all other assays above

COC(=O)CCC(=O)OC
not listed: [10] | [14] | [18] | [19]
inactive: all other assays above

Clc1nc(Cl)c(Cl)c(Cl)c1Cl
active: [12] 7.74 µM
not listed: [3] | [5] | [6] | [7] | [15] | [17] | [19]
inactive: all other assays above

CC(CCC(=O)O)(c1ccc(O)cc1)c1ccc(O)cc1
active: [6] 61.1 µM
not listed: [15] | [16]
inactive: all other assays above

CN1C(C(=O)Nc2ccccn2)=C(O)c2ccccc2S1(=O)=O
inactive and 24.6 µM (active): [10]
not listed: [16] | [18] | [19]
inactive: all other assays above

Cc1[nH]c(=O)c(C#N)cc1-c1ccncc1
not listed: [19]
inactive: all other assays above

OCCO
not listed: [18]
inactive: all other assays above

CCC(C)c1ccccc1O (stereo unspecified)
not listed: [3] | [4] | [5] | [6] | [7] | [17] | [19]
inactive: all other assays above

CCCCNS(=O)(=O)c1ccccc1
not listed: [17] | [18]
inactive: all other assays above

CC(C)OC=O
not listed: [17] | [18]
inactive: all other assays above

CC(=O)CC/C=C(\C)CCC=C(C)C
inactive: all assays above

CCCCC(CC)COP(=O)(OCC(CC)CCCC)OCC(CC)CCCC (stereo unspecified)
not listed: [3] | [5] | [6] | [7] | [16] | [19]
inactive: all other assays above

Nc1ccc(S(=O)(=O)Nc2cnc3ccccc3n2)cc1
not listed: [3] | [5] | [6] | [7] | [19]
inactive: all other assays above

Cc1ccc(C(=O)c2cc(O)c(O)c([N+](=O)[O-])c2)cc1
inactive and 61.1 µM (active): [1]
active: [18] 68.6 µM | [8] 33.5 µM and 54.5 µM | [17] 9.69 µM
inactive: [2] | [9] | [10] | [15] | [13] | [14]

O=Cc1ccccc1O
not listed: [4] | [6] | [14] | [19]
inactive: all other assays above

Cc1ccc(C)c(O)c1C
not listed: [15] | [19]
inactive: all other assays above

S=C(NC1CCCCC1)NC1CCCCC1
active: [4] 48.1 µM | [7] 75.5 µM and 54.5 µM | [12] 34.4 µM | [14] 9.23 µM and 13.8 µM
not listed: [6] | Aromatase (Homo sapiens) | [13] | [15] | [16] | [19]
inactive: all other assays above

c1cc(-c2ccncc2)ccn1
not listed: [7] | [12] | [17]
inactive: all other assays above

Cc1cccc(N(C)C(=S)Oc2ccc3ccccc3c2)c1
not listed: [6] | [7] | [10] | [12] | [19]
inactive: all other assays above

NC=O
not listed: [3] | [4] | [5] | [6] | [7] | [16] | [17] | [19]
inactive: all other assays above

CC(=O)O[C@]1(C(C)=O)CC[C@H]2[C@@H]3C=C(Cl)C4=CC(=O)[C@@H]5C[C@@H]5[C@]4(C)[C@H]3CC[C@@]21C
inactive and 54.4 µM (active): [1] | Aromatase (Homo sapiens)
active: [18] 24.3 µM and 54.5 µM | [12] 30.6 µM
not listed: [3] | [5] | [6] | [7] | [16] | [19]
inactive: all other assays above

COC(C)COC(C)COC(C)CO (stereo unspecified)
not listed: [16] | [18]
inactive: all other assays above

Cc1c(C(N)=O)cc([N+](=O)[O-])cc1[N+](=O)[O-]
not listed: [11] | [14] | [16] | [18] | [19]
inactive: all other assays above

CCCCC(CC)COC(=O)c1ccc(N(C)C)cc1 (stereo unspecified)
inactive and 27.3 µM (active): [10]
not listed: [15] | [16] | [19]
inactive: all other assays above

c1ccncc1
not listed: [18] | [19]
inactive: all other assays above

CC(C)OB(OC(C)C)OC(C)C
not listed: [16]
inactive: all other assays above

O=S(=O)(O)c1ccc(O)cc1
inactive: all assays above

OC(CCl)CCl
not listed: [15] | [17] | [19]
inactive: all other assays above

O=C(OCc1ccccc1)c1ccccc1O
active: [6] 24.3 µM
not listed: [11] | [15] | [16] | [19]
inactive: all other assays above
